The source of these data is PubChem BioAssay (EPA / NIEHS).

The nature of test [1]: BSK_4H_Eotaxin3: BioMAP Diversity Plus: 4H Assay for Eotaxin 3 Biomarker Activity (AID 2283000).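 As to outcome: CCL26 protein level quantified by ELISA in parallel with SRB cytotoxicity check.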 As to conditions: primary human endothelial cells (HUVEC); actives raise or lower the signal. In a few lines:
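HUVEC, 24 h post-dose, ELISA for Eotaxin-3/CCL26. Gain or loss of signal fitted bidirectionally vs DMSO baseline.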

Test [2] concerns the target human Peroxisome Proliferator-activated Receptor alpha (PPARa), PPARA (gene 5465) (UniProt Q07869). Nature of the test: ATG_PPARa_TRANS: Attagene TRANS-FACTORIAL HepG2 Assay for human Peroxisome Proliferator-activated Receptor alpha (PPARa) (AID 2283001; active = hit-call score of the fitted dose curve at least 0.9, where 1 is the maximum). Put shortly:
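Reporter transcripts from GAL4-UAS units in transfected HepG2 were quantified 24 h after dosing. Detection used reverse transcription, PCR, fluorescent primer extension and capillary electrophoresis, with DMSO as baseline.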

Test [3] deals with human Peroxisome Proliferator-activated Receptor delta (PPARd), PPARD (gene 5467) (UniProt Q03181). Nature of the test: ATG_PPARd_TRANS: Attagene TRANS-FACTORIAL HepG2 Assay for human Peroxisome Proliferator-activated Receptor delta (PPARd) (AID 2283002; active = hit-call score of the fitted dose curve at least 0.9, where 1 is the maximum). In a few lines: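 Transient HepG2 transfection (multiple GAL4-UAS RTUs, chimeric receptor-Gal4); 24 h dosing; total RNA → oligo(dT) RT → PCR → 6-FAM primer extension → HpaI cut → CE. Positive direction vs DMSO.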

Read-out in test [4]: Intercellular Adhesion Molecule 1 (ICAM1), ICAM1 (gene 3383)
Kind of test: BSK_3C_ICAM1: BioMAP Diversity Plus: 3C Assay for Intercellular Adhesion Molecule 1 (ICAM1) Biomarker Activity (AID 2283003). As to conditions: primary human endothelial cells (HUVEC); actives raise or lower the signal. In a few lines:
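Human vascular endothelial primary cells, 3C conditions, 24 h treatment. ICAM-1 by ELISA.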

Test [5] has as its target human Retinoic Acid Receptor beta (RARb), RARB (gene 5915) (UniProt P10826). Kind of test: ATG_RARb_TRANS: Attagene TRANS-FACTORIAL HepG2 Assay for human Retinoic Acid Receptor beta (AID 2283004; active = hit-call score of the fitted dose curve at least 0.9, where 1 is the maximum). Put shortly:
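HepG2 cells transiently transfected with multiplexed GAL4-UAS reporter units expressing chimeric NR–Gal4 fusions; 24 h compound exposure. Reporter mRNA quantified by RT-PCR, 6-FAM labelling, HpaI digestion and capillary electrophoresis; gain-of-signal fitted against DMSO baseline.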

A short description of test [6]: BSK_3C_Proliferation: Cell Proliferation Assessment in the BioMAP Diversity Plus: 3C Assay (AID 2283006).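 As to AC50: potency may reflect either rise or fall in cell number versus DMSO.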 As to conditions: primary human endothelial cells (HUVEC). In a few lines: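 Proliferation of human vascular endothelial primary cells after 48 h dosing, quantified as SRB-stained protein at 560 nm relative to DMSO.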
Test [7] addresses Nuclear receptor subfamily 1 group I member 2 (Homo sapiens) (UniProt O75469). Kind of test: ATG_PXR_TRANS: Attagene TRANS-FACTORIAL HepG2 Assay for human Pregnane X Receptor (PXR) (AID 2283008; active = hit-call score of the fitted dose curve at least 0.9, where 1 is the maximum). Put shortly: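 HepG2 cells transiently transfected with GAL4-UAS reporter units and PXR-Gal4 chimera, exposed 24 h. Reporter mRNA quantified by RT-PCR, fluorescent labelling, HpaI digestion and capillary electrophoresis; gain of signal vs DMSO.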

For test [8], the target named is human Retinoic Acid Receptor gamma (RARg), RARG (gene 5916) (UniProt P13631). Nature of the test: ATG_RARg_TRANS: Attagene TRANS-FACTORIAL HepG2 Assay for human Retinoic Acid Receptor gamma (RARg) (AID 2283009; active = hit-call score of the fitted dose curve at least 0.9, where 1 is the maximum). Put shortly:
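HepG2, RARg-GAL4 TRANS system, 24 h exposure; reporter mRNA by RT-PCR + CE fluorescence; increase over DMSO.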

Test [9] deals with Retinoic acid receptor RXR-alpha (Homo sapiens) (UniProt P19793). Kind of test: ATG_RXRa_TRANS: Attagene TRANS-FACTORIAL HepG2 Assay for human Retinoid X Receptor alpha (RXRa) (AID 2283012; active = hit-call score of the fitted dose curve at least 0.9, where 1 is the maximum). Put shortly: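 Cells (HepG2) carried transiently transfected GAL4-responsive reporter units. Following a 24 h chemical incubation, reporter mRNA induction was read via RT-PCR fragment analysis; DMSO served as negative control and baseline.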

In test [10] the target is human Retinoid X Receptor beta (RXRb), RXRB (gene 6257) (UniProt P28702). Nature of the test: ATG_RXRb_TRANS: Attagene TRANS-FACTORIAL HepG2 Assay for human Retinoid X Receptor beta (RXRb) (AID 2283013; active = hit-call score of the fitted dose curve at least 0.9, where 1 is the maximum). In a few lines: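 Multiplexed TRANS reporter assay in HepG2; 24 h dosing; reporter mRNA by RT-PCR/CE fluorescence; gain-of-signal relative to DMSO.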
The target of test [11] is human Thyroid Receptor alpha (THRa1), THRA (gene 7067) (UniProt P10827). Kind of test: ATG_THRa1_TRANS: Attagene TRANS-FACTORIAL HepG2 Assay for human Thyroid Receptor alpha (THRa1) (AID 2283014; active = hit-call score of the fitted dose curve at least 0.9, where 1 is the maximum). Put shortly:
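HepG2 cells transiently transfected with multiplexed GAL4-UAS reporter units for exogenous chimeric THRa1-Gal4; reporter mRNA measured 24 h after dosing by RT-PCR, 6-FAM labelling, HpaI digestion and capillary electrophoresis. Gain-of-signal fitted versus DMSO baseline.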

Read-out in test [12]: E-selectin (Homo sapiens) (UniProt P16581)
Nature of the test: BSK_3C_Eselectin: BioMAP Diversity Plus: 3C Assay for Eselectin Biomarker Activity (AID 2283015).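 As to outcome: cell surface E-selectin protein quantified by ELISA 24 h after dosing.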 The note with it: primary human endothelial cells (HUVEC); actives raise or lower the signal. Put shortly: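 Primary human umbilical vein endothelial cells (3C system) were dosed with chemical and cell-surface E-selectin measured by ELISA 24 h later. Bidirectional curve fitting used DMSO as negative control and baseline.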

Read-out in test [13]: Interleukin-1 alpha (IL1a), IL1A (gene 3552)
Kind of test: BSK_BE3C_IL1a: BioMAP Diversity Plus: BE3C Assay for Interleukin-1 alpha (IL1a) Biomarker Activity (AID 2283016). The note with it: primary human bronchial epithelial cells; actives raise or lower the signal. In a few lines:
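Cultures of primary human bronchial epithelial cells receive test chemical. After 24 h, IL-1a is quantified by ELISA, while parallel wells are fixed in TCA and SRB-stained for total protein. Changes in either direction are fitted relative to DMSO.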

Read-out in test [14]: Monocyte Chemoattractant Protein-1 (MCP1), CCL2 (gene 6347)
Nature of the test: BSK_3C_MCP1: BioMAP Diversity Plus: 3C Assay for Monocyte Chemoattractant Protein-1 (MCP1) Biomarker Activity (AID 2283017). As to conditions: primary human endothelial cells (HUVEC); actives raise or lower the signal. Put shortly: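 Primary human umbilical vein endothelial cells (3C system) were exposed to test chemical for 24 h, after which MCP-1 was quantified by ELISA. Activity was fitted bidirectionally against DMSO as negative control and baseline.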

Read-out in test [15]: Monocyte Chemoattractant Protein-1 (MCP1), CCL2 (gene 6347)
Nature of the test: BSK_4H_MCP1: BioMAP Diversity Plus: 4H Assay for Monocyte Chemoattractant Protein-1 (MCP1) Biomarker Activity (AID 2283018). The note with it: primary human endothelial cells (HUVEC); actives raise or lower the signal. Put shortly:
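Readout: MCP-1 ELISA on compound-treated HUVEC, sampled 24 h post-dosing. Baseline and negative control DMSO; bidirectional fit. Overt toxicity checked alongside by sulforhodamine B protein staining at time of biomarker measurement.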

Read-out in test [16]: Human Leukocyte Antigen - DR isotype (HLADR), HLA-DRA (gene 3122)
Kind of test: BSK_3C_HLADR: BioMAP Diversity Plus: 3C Assay for Human Leukocyte Antigen - DR isotype (HLADR) Biomarker Activity (AID 2283019).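 As to outcome: ELISA of cell-surface HLA-DR on HUVEC 24 h after dosing.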 As to conditions: primary human endothelial cells (HUVEC); actives raise or lower the signal. Put shortly:
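Primary human umbilical vein endothelial cells (3C system) were dosed with compound and cell-surface HLA-DR was quantified by ELISA at 24 h. Activity was fitted bidirectionally against DMSO as negative control and baseline.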

Read-out in test [17]: Interleukin-8 (IL8), CXCL8 (gene 3576)
Nature of the test: BSK_3C_IL8: BioMAP Diversity Plus: 3C Assay for Interleukin-8 (IL8) Biomarker Activity (AID 2283020). As to conditions: primary human endothelial cells (HUVEC); actives raise or lower the signal. In a few lines:
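Human vascular endothelial cells (umbilical vein) in the 3C system; IL-8 level detected by ELISA at 24 h post-dose, with DMSO as baseline.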

For test [18], the target named is Peroxisome proliferator-activated receptor gamma (Homo sapiens) (UniProt P37231). Kind of test: ATG_PPARg_TRANS: Attagene TRANS-FACTORIAL HepG2 Assay for human Peroxisome Proliferator-activated Receptor-gamma (PPARg) (AID 2283007; active = hit-call score of the fitted dose curve at least 0.9, where 1 is the maximum). Put shortly: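 Twenty-four hours after chemical dosing of transiently transfected HepG2 cells, isolated RNA was converted to cDNA, reporter sequences amplified and 6-FAM-labelled, then HpaI-digested and analysed by capillary electrophoresis. Signal increase against DMSO was fitted.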

The target in test [19] is human RAR-related Orphan Receptor beta (RORb), RORB (gene 6096) (UniProt Q92753). Kind of test: ATG_RORb_TRANS: Attagene TRANS-FACTORIAL HepG2 Assay for human RAR-related Orphan Receptor beta (RORb) (AID 2283010; active = hit-call score of the fitted dose curve at least 0.9, where 1 is the maximum). Put shortly: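 In this TRANS-format test, human HepG2 cells express chimeric NR-Gal4 fusion proteins driving GAL4-UAS reporters. After 24 h dosing, reporter transcripts are measured by fluorescent RT-PCR/capillary electrophoresis, with DMSO as negative control.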

The target of test [20] is human RAR-related Orphan Receptor gamma (RORg), RORC (gene 6097) (UniProt P51449). Nature of the test: ATG_RORg_TRANS: Attagene TRANS-FACTORIAL HepG2 Assay for human RAR-related Orphan Receptor gamma (RORg) (AID 2283011; active = hit-call score of the fitted dose curve at least 0.9, where 1 is the maximum). Put shortly: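 Readout: reporter transcript induction (RT-PCR, fluorescent primer extension, capillary electrophoresis) after 24 h compound exposure of transiently transfected HepG2 cells carrying a RORg-Gal4 chimera and GAL4-UAS reporters; DMSO served as baseline, with increasing signal fitted.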

Results filed as inconclusive are left out. A structure can be active in one record and inactive in another. Calls of active or inactive are those of the source. The calls were made as follows, unless noted: active = hit-call score of the fitted dose curve at least 0.9, where 1 is the maximum; inactive = score below 0.9.

Chain of human Retinoic Acid Receptor beta (RARb), RARB (gene 5915) (P10826 whole entry, looked up, the tested form may be a part): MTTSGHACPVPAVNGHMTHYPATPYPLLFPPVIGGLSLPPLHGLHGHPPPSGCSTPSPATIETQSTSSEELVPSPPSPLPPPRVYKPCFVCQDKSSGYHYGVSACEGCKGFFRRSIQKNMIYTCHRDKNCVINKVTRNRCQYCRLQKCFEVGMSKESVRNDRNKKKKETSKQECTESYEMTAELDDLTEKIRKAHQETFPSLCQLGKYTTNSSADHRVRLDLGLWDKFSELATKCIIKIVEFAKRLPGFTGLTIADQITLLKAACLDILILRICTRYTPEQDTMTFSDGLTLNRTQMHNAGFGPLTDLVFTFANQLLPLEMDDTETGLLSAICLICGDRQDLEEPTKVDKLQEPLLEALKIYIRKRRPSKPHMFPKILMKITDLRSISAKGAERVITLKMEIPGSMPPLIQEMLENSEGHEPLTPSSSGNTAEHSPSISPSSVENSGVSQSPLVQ
Chain of human Peroxisome Proliferator-activated Receptor alpha (PPARa), PPARA (gene 5465) (Q07869 whole entry, looked up, the tested form may be a part): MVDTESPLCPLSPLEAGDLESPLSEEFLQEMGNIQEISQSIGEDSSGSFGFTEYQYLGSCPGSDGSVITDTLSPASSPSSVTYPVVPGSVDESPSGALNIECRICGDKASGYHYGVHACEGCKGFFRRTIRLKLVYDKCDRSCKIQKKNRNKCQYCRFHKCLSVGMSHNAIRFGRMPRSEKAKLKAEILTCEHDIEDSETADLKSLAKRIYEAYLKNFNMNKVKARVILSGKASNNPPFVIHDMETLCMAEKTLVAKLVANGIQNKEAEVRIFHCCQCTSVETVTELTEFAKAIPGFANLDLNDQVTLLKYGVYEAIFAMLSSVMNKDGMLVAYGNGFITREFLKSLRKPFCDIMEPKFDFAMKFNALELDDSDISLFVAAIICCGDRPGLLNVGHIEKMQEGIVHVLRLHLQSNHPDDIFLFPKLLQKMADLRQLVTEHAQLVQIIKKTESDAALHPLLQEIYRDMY
Chain of human RAR-related Orphan Receptor gamma (RORg), RORC (gene 6097) (P51449 whole entry, looked up, the tested form may be a part): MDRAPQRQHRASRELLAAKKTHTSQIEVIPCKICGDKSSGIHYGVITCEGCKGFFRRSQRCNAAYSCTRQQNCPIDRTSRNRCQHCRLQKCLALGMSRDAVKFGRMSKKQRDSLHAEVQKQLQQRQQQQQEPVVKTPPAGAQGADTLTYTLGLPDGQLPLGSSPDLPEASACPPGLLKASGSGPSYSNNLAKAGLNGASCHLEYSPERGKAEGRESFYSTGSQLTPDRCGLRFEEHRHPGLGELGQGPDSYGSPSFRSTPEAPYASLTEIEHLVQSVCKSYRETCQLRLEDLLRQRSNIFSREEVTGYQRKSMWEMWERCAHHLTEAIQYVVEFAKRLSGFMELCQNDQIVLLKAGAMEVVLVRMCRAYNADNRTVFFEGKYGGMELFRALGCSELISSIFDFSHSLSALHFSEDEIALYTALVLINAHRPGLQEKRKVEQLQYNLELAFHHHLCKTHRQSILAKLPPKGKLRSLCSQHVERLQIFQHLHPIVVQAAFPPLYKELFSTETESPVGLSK
Chain of human Retinoic Acid Receptor gamma (RARg), RARG (gene 5916) (P13631 whole entry, looked up, the tested form may be a part): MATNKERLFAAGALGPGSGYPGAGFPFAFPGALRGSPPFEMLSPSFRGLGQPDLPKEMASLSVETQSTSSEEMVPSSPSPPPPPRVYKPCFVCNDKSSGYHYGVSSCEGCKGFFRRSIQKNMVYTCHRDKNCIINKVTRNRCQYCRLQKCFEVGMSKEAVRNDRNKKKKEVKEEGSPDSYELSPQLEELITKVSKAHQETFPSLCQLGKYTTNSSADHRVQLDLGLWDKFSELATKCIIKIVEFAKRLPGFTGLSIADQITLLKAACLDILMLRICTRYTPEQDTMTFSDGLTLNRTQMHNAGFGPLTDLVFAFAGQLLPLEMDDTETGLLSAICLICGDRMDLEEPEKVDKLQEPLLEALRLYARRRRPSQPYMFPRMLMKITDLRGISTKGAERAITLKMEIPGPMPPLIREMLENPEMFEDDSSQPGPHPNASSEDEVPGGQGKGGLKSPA
Chain of human RAR-related Orphan Receptor beta (RORb), RORB (gene 6096) (Q92753 whole entry, looked up, the tested form may be a part): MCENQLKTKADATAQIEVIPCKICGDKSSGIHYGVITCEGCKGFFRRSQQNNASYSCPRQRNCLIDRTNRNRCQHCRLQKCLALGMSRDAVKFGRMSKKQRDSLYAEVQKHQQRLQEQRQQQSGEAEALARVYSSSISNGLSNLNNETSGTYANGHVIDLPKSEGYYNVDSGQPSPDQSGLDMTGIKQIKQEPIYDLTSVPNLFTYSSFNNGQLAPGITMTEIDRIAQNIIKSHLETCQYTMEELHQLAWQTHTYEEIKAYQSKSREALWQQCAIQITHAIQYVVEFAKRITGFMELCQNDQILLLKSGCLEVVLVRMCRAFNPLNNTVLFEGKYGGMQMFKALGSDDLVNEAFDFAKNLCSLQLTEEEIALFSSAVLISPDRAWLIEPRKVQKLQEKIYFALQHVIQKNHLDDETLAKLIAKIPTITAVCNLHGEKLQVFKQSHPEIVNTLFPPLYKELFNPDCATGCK
Chain of human Retinoid X Receptor beta (RXRb), RXRB (gene 6257) (P28702 whole entry, looked up): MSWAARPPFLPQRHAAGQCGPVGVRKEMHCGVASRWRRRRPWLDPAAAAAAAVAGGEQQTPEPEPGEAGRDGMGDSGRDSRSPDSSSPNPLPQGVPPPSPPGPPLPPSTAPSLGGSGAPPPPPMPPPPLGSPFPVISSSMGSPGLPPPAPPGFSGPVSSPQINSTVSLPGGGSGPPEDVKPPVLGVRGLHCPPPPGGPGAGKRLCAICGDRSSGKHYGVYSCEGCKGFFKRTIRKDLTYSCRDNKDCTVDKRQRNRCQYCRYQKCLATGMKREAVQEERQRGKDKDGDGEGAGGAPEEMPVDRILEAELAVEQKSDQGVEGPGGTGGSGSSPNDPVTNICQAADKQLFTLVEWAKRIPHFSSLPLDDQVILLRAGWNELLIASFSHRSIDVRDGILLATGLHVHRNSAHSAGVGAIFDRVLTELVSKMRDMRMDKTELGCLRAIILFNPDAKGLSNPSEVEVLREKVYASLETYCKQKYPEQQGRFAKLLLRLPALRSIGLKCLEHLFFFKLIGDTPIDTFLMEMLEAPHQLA
Chain of Nuclear receptor subfamily 1 group I member 2 (Homo sapiens) (O75469 whole entry, looked up, the tested form may be a part): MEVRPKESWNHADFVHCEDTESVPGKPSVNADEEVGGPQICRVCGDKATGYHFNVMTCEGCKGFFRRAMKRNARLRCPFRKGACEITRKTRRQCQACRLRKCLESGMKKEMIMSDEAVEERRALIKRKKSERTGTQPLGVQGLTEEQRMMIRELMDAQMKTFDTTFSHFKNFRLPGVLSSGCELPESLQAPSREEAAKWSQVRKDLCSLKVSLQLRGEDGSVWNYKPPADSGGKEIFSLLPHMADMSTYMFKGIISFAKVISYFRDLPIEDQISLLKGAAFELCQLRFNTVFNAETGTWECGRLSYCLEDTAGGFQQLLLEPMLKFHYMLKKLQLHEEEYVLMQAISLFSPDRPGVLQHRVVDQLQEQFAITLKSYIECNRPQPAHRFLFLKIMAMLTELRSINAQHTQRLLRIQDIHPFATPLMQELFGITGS
Chain of Peroxisome proliferator-activated receptor gamma (Homo sapiens) (P37231 whole entry, looked up): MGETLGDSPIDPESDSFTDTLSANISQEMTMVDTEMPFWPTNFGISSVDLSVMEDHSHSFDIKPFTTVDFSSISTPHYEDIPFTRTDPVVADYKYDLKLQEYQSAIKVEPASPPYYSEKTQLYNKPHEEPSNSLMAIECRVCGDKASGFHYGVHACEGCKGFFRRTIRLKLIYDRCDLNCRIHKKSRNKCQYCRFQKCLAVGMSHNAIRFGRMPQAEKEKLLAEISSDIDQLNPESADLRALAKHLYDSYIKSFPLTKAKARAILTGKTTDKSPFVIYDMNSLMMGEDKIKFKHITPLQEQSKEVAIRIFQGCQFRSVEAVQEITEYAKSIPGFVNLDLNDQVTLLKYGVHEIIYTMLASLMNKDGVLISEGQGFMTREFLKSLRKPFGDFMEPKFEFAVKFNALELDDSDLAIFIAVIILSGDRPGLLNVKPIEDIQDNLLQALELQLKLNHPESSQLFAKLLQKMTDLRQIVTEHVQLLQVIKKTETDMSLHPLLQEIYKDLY
Chain of Retinoic acid receptor RXR-alpha (Homo sapiens) (P19793 whole entry, looked up, the tested form may be a part): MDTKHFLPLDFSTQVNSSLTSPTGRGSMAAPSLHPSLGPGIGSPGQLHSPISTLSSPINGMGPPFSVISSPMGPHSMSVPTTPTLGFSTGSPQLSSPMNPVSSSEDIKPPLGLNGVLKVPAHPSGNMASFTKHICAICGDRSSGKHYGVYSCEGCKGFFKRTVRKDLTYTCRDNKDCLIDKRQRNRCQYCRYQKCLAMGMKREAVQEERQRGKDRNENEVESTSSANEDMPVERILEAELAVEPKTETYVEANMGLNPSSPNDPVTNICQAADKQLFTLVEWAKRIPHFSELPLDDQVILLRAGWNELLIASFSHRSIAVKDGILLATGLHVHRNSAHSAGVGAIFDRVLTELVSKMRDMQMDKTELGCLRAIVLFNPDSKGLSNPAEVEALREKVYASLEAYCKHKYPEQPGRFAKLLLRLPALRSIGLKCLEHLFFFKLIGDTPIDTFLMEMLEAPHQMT
Chain of human Thyroid Receptor alpha (THRa1), THRA (gene 7067) (P10827 whole entry, looked up, the tested form may be a part): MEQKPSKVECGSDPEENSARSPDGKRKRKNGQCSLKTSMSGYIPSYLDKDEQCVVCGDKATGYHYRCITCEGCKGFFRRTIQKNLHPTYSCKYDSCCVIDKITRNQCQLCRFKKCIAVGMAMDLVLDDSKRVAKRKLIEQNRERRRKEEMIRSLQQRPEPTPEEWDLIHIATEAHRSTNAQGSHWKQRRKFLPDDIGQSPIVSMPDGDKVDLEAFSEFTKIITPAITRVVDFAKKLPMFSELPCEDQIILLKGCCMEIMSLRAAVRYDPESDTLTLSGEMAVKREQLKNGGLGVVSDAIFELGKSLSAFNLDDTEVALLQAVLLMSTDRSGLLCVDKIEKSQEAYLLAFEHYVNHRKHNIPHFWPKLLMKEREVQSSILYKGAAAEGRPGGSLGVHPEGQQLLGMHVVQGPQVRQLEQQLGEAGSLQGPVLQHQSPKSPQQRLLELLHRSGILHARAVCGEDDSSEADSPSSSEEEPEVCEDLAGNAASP

One may read the AC50 as the midpoint of the concentration-response curve, whichever way the signal moves. On to `CC(C)N(C(=O)SCC(Cl)=C(Cl)Cl)C(C)C`, for which the AC50 in [1] is 32 µM (active); in [4], 30.9 µM (active); in test [6], 34.7 µM (active); in test [12], 30.7 µM (active); in test [14] it was 31.1 µM (active); in test [15], 32.2 µM (active). Moreover, the AC50 in test [16] is 32.9 µM (active); in test [17] it was 30.2 µM (active). In addition, the compound was classed as inactive in [2], in test [3], in [5], in test [7], in test [8] and in test [9]. Besides, the outcome in [10], in [11] and in test [13] was inactive.

As for `CNC(=O)Oc1cccc2c1OC(C)(C)O2`, the AC50 was 20 µM (active) in test [1], 27.3 µM (active) in test [12] and 28.6 µM (active) in test [16]. In addition, the outcome in [2], in test [3], in [4], in test [6], in test [18] and in test [7] was inactive. The outcome in test [19], in test [10], in test [13], in test [14], in [15] and in test [17] was inactive.

As to `CN1COCN(Cc2cnc(Cl)s2)C1=N[N+](=O)[O-]`, the result in [1], in test [2], in test [4], in test [5], in test [6] and in test [18] was inactive. Further, the compound was classed as inactive in test [8], in [20], in test [9], in [10], in [11] and in test [12]. The result in [13], in test [14], in test [15], in test [16] and in [17] was inactive.

`CC(Oc1cccc(Cl)c1)C(=O)O` (stereo not given): the result in test [1], in [2], in [3], in test [4], in test [6] and in [18] was inactive. The outcome in [7], in test [8], in [20], in test [12], in test [13] and in test [14] was inactive. Besides, the result in test [15], in test [16] and in test [17] was inactive.

Consider `CN(C)[C@@H]1C(=O)C(C(N)=O)=C(O)[C@@]2(O)C(=O)C3=C(O)c4c(O)cccc4[C@@](C)(O)[C@H]3[C@H](O)[C@@H]12`, for which the concentration at half-maximal activity (AC50) in [1] was 33 µM (active); in [6], 20 µM (active). The outcome in [1], in test [2], in test [4], in test [6], in test [18] and in [7] was inactive. The outcome in test [19], in [9], in test [10], in [11], in [12] and in [13] was inactive. Besides, the outcome in [14], in test [15], in [16] and in test [17] was inactive.

Consider `CCNc1nc(Cl)nc(NC(C)(C)C#N)n1`, for which the result in test [1], in [2], in [3], in [4], in [6] and in [18] was inactive. The outcome in test [20], in test [9], in test [10], in [12], in test [13] and in test [14] was inactive. Further, the result in test [15], in test [16] and in test [17] was inactive.

As to `CON=C(C(=O)OC)c1ccccc1CON=C(C)c1cccc(C(F)(F)F)c1`, the AC50 in [1] is 2.78 µM (active); in [6], 1.58 µM (active); in [18] it was 50 µM (active); in test [12], 2.35 µM (active); in [14], 3.3 µM (active); in [15], 2.81 µM (active). Also, the AC50 in [16] was 2.82 µM (active); in [17], 1.76 µM (active). In addition, the outcome in [2], in test [3], in [4], in [5], in test [7] and in test [8] was inactive. The call in [9], in test [10], in test [11] and in [13] was inactive.
